PubChem BioAssay
The source made the active and inactive calls.

Legend:
Albumin (Bos taurus) = Albumin (Bos taurus) (UniProt P02769); assay: compounds binding labelled BSA control protein – biochemical, small-molecule microarray, Alexa647 label, 635/667 nm fluorescence, artefact control for SMM control protein annotation, profiling panel (AID 1118); conditions: BSA-A647 binding, fluorescence 635 nm, higher = more signal;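 note: score merges 667 nm emission intensity and signal-to-noise per printed compound spot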
[1] = probe aXIP binding to arrayed compounds – biochemical, NeuroSMM set, 635/667 nm fluorescence, primary screen (AID 1119); conditions: small-molecule microarray, higher = more signal, called active from +8 up or from −8 down;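 note: probe is the protein aXip251-270 applied at 1 µg/mL to compound-printed slides; binding of probe to printed compounds measured as 667 nm fluorescence plus signal to noise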
[2] = probe aNOTCH3 binding on compound microarray – biochemical, small-molecule microarray, 635/667 nm fluorescence, primary screen (AID 1120); conditions: higher = more signal;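 note: probe is a biotin-tagged antibody raised against NOTCH3 rather than NOTCH3 protein; score merges spot fluorescence near 667 nm with spot signal to noise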
[3] = probe aNOTCH2 binding on compound microarray – biochemical, small-molecule microarray, 635/667 nm fluorescence, primary screen (AID 1121); conditions: higher = more signal;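 note: score merges feature fluorescence read at 667 nm with its signal to noise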
[4] = molecular target: Carbonic anhydrase 2 (Homo sapiens) (UniProt P00918); assay: compounds binding carbonic anhydrase 2 – biochemical, small-molecule microarray, Alexa647-labelled CAII, profiling panel (AID 1122); conditions: CAII-A647 binding fluorescence, higher = more signal
[5] = COS7 lysate on small-molecule microarray, probe aHis, 635 nm (AID 1123); conditions: COS7 cell lysate, fluorescence, higher = more signal;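 note: z-score combines 667nm fluorescence intensity with signal-to-noise per printed compound spot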
[6] = probe aLAP1 signal on lysate-treated microarray – cell lysate, small-molecule microarray, COS7 lysate, primary screen (AID 1124); conditions: probe aLAP1, fluorescence, higher = more signal;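 note: lysate comes from COS7 cells expressing LAP1 and is applied at 0.3 µg/mL; score merges spot fluorescence near 667 nm with signal-to-noise over triplicate slides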
Sam68 (KHDRBS1) = assay: compounds binding KHDRBS1 protein – biochemical, small-molecule microarray, 635 nm fluorescence, primary screen (AID 1125); conditions: higher = more signal;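 note: score merges 667 nm channel intensity with signal to noise over triplicate slides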
[7] = system: Chordin-like protein 2 (CHRDL2); assay: compounds binding chordin-like 2 – biochemical, small-molecule microarray, 635 nm fluorescence, primary screen (AID 1126); conditions: fluorescence 635 nm, higher = more signal;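 note: printed compound slides probed with Chrdl2 protein at 4 µg/mL for 1 h at 4 C; score merges 667 nm emission intensity with signal to noise over three replicate slides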
[8] = molecular target: Concanavalin-A (Canavalia ensiformis) (UniProt P02866); assay: compounds binding concanavalin A lectin – biochemical, small-molecule microarray, Alexa647 label, 635 nm, artefact control for SMM control protein annotation, primary screen (AID 1127); conditions: ConA-A647 binding fluorescence, higher = more signal;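 note: z combines 667 nm emission intensity with signal-to-noise across three replicate slides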
[9] = compounds binding Alexa647 anti-His antibody – biochemical, small-molecule microarray, 635 nm fluorescence, artefact control for SMM control protein annotation, primary screen (AID 1128); conditions: higher = more signal;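 note: score merges feature fluorescence with signal-to-noise for each printed compound spot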
[10] = system: Human papillomavirus type 1a E7 protein (residues 1-88); assay: HPV1a E7 small-molecule binders, primary screen, biochemical, small-molecule microarray, residues 1-88, 635 nm (AID 1129); conditions: small-molecule microarray binding, fluorescence 635 nm; higher = more signal
[11] = molecular target: Focal adhesion kinase 1 (Homo sapiens) (UniProt Q05397); assay: PTK2 protein binding on printed compound slides – biochemical, small-molecule microarray, 635/667 nm fluorescence, BSA, DTT, primary screen (AID 1130); conditions: 635 nm fluorescence, higher = more signal;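 note: composite of spot emission at 667 nm and signal to noise over triplicate slides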
[12] = system: Fibrinogen (Alexa647-labelled); assay: Alexa647-fibrinogen binding to printed small molecules – biochemical, small-molecule microarray, 635/667 nm fluorescence, artefact control for SMM control-protein annotation, profiling panel (AID 1131); conditions: fibrinogen-A647 binding fluorescence, higher = more signal;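 note: z-score merges 667 nm fluorescence with per-spot signal-to-noise over triplicate slides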
[13] = molecular target: Follistatin (Homo sapiens) (UniProt P19883); assay: FST protein binding to printed compounds – biochemical, small-molecule microarray, 635/667 nm fluorescence, primary screen (AID 1132); conditions: 635 nm fluorescence, higher = more signal
[14] = molecular target: Fibroblast growth factor 2 (Homo sapiens) (UniProt P09038); assay: basic fibroblast growth factor binding to printed compounds – biochemical, small-molecule microarray, 635/667 nm fluorescence, primary screen (AID 1133); conditions: FGF2, fluorescence 635/667, higher = more signal
[15] = JC-1 mitochondrial potential readout, lung cancer cells – cell-based, A549, JC-1 fluorescence, basal, 24 h, 100 nL, profiling panel (AID 1138); conditions: higher = more signal;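 note: A549 lung adenocarcinoma cells under basal conditions with no added stimulus; test concentration not given here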
Lefty1 = Lefty1 protein binding to printed compounds – biochemical, small-molecule microarray, 635/667 nm fluorescence, primary screen (AID 1139); conditions: fluorescence 635/667, higher = more signal
[16] = system: wheat germ agglutinin (Triticum aestivum), Alexa647-labelled; assay: Alexa647-WGA lectin binding to printed small molecules – biochemical, small-molecule microarray, 635/667 nm fluorescence, artefact control for SMM control-protein annotation, profiling panel (AID 1140); conditions: WGA-A647 binding, 635 nm fluorescence, higher = more signal;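 note: score merges 667 nm feature emission with signal to noise over triplicate slides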
[17] = molecular target: Luciferin 4-monooxygenase (Photinus pyralis) (UniProt P08659); assay: inhibition of purified Photinus pyralis luciferase – biochemical, luminescence, purified enzyme, 2006 set, primary screen (AID 1141); conditions: purified firefly luciferase, SteadyGlo luminescence, 30 min; higher = more signal, called active from +8 up or from −8 down;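 note: cell-free assay with purified firefly luciferase at 100 ng per well in PBS; test concentration not given here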
Chain of Luciferin 4-monooxygenase (Photinus pyralis) (P08659 whole entry, looked up): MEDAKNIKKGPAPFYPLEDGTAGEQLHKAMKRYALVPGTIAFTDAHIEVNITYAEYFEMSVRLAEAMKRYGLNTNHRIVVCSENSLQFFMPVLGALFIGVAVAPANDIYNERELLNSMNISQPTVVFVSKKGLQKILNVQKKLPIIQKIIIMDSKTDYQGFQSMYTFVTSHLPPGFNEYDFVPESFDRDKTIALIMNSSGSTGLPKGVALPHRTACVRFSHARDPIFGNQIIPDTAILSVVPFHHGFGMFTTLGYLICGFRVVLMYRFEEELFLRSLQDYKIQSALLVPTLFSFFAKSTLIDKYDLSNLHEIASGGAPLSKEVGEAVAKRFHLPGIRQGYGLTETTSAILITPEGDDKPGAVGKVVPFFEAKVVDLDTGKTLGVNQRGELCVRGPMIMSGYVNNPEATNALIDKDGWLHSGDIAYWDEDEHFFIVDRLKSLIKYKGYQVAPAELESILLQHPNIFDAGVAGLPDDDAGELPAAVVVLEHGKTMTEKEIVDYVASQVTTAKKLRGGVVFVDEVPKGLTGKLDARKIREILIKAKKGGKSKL

Chain of Focal adhesion kinase 1 (Homo sapiens) (Q05397 whole entry, looked up): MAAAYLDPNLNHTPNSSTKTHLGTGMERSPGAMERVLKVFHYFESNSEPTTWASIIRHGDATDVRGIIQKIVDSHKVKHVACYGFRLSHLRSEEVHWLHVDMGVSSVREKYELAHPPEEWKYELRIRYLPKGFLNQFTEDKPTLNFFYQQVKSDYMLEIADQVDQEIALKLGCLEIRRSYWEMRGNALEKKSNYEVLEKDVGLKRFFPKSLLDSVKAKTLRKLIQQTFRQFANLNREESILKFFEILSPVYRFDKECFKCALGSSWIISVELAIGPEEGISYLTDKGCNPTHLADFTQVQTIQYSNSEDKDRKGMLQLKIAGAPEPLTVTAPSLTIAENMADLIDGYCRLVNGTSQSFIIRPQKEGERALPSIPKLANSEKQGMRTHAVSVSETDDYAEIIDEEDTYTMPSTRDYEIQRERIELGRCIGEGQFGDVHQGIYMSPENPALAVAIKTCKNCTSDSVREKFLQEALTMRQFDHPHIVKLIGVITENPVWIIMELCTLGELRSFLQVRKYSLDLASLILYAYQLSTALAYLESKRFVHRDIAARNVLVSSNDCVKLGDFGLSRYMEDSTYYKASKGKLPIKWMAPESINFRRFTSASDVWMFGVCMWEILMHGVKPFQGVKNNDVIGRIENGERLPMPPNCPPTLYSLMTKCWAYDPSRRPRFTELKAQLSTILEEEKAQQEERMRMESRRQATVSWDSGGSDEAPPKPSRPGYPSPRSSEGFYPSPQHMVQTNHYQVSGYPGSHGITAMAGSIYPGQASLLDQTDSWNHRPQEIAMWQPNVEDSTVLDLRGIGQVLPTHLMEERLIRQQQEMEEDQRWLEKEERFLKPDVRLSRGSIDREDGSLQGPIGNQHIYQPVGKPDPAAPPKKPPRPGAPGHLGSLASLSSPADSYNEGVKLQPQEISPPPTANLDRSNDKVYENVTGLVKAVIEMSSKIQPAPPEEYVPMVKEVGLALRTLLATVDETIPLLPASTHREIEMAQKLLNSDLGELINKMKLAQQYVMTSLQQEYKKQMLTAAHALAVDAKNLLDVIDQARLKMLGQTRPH
Chain of Follistatin (Homo sapiens) (P19883 whole entry, looked up): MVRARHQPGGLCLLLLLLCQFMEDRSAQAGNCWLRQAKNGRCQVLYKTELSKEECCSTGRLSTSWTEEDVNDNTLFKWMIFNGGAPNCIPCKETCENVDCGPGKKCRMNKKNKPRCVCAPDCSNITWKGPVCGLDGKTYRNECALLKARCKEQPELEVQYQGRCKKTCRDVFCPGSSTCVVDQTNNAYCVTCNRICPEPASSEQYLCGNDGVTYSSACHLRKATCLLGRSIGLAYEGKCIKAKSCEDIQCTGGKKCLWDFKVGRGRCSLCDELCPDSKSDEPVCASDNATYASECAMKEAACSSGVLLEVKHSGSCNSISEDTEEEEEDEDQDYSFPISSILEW
Chain of Concanavalin-A (Canavalia ensiformis) (P02866 whole entry, looked up): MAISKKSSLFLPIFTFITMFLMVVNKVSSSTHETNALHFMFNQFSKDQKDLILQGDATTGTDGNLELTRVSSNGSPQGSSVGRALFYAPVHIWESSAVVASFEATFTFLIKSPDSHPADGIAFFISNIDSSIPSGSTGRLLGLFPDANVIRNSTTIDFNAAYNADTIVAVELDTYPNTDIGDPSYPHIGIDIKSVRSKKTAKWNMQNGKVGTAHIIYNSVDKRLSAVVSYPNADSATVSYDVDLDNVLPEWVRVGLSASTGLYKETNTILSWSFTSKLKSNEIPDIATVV
Chain of Albumin (Bos taurus) (P02769 whole entry, looked up): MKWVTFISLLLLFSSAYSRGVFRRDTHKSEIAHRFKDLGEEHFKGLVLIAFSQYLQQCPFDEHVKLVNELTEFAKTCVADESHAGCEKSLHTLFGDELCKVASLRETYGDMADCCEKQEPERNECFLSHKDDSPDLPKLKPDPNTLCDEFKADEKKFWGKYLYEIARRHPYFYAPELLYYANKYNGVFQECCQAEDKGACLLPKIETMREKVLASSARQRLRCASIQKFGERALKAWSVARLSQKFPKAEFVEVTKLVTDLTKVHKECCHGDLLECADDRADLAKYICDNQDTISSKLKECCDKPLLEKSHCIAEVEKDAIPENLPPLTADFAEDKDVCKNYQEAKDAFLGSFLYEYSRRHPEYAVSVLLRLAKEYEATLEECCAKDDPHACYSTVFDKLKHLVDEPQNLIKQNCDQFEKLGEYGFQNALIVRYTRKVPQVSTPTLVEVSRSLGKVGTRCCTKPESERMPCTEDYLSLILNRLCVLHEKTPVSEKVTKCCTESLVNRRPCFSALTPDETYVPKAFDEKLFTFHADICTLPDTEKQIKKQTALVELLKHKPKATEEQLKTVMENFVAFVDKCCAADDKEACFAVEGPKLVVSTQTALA
Chain of Fibroblast growth factor 2 (Homo sapiens) (P09038 whole entry, looked up): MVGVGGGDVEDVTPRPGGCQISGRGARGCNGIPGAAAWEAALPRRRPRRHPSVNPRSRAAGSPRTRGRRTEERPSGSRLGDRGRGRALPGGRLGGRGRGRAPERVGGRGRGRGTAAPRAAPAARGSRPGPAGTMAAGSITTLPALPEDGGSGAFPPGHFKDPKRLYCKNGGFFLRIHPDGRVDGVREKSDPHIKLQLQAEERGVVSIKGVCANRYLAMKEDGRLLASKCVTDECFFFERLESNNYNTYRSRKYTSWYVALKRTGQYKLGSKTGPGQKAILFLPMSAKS

SMILES	composite z-score (Albumin (Bos taurus))	composite Z-score [1]	composite z-score [2]	composite z-score [3]	composite z-score [4]	composite z-score [5]	composite z-score [6]	composite z-score (Sam68 (KHDRBS1))	composite z-score [7]	composite z-score [8]	composite z-score [9]	composite z-score [10]	composite z-score [11]	composite z-score [12]	composite z-score [13]	composite z-score [14]	z-score [15]	composite z-score (Lefty1)	composite z-score [16]	z-score [17]
CCCCN1CC=CC23O[C@@H]4/C=C\CCCOC(=O)C4[C@H]2C(=O)N(CCCCCO)[C@@H]3C1=O (stereo not given in full)	-1.09	0.414 (inactive)	-0.326	-0.192	0.754	-0.494	0.85	-1.12	-0.722	-1.22	0.688	-1.02	1.31	-0.918	-0.803	-0.573	0.897	-1.12	-0.595	0.686 (inactive)
COc1ccc(C(O)C2C=CC3C(=O)N(C)C(=O)C3N2NC(=O)OC(C)(C)C)c2ccccc12 (stereo not given)	1.02	-0.128 (inactive)	0.424	0.0315	0.745	2.98	0.404	1.3	-0.345	1.11	1.62	1.28	0.685	0.988	0.832	-0.161	-0.771	-0.33	1.31	-0.9 (inactive)
O=C1C[C@@](C(=O)NCc2ccccc2)(c2ccc([N+](=O)[O-])cc2)[C@@H](c2ccc(CO)cc2)N1CC12CC3CC(CC(C3)C1)C2	-0.0057	-0.36 (inactive)	-0.128	-0.14	0.479	1.37	2.12	1.31	0.119	0.89	0.729	1.19	1.42	-0.151	1.33	1.46	1.44	0.943	0.162	-0.756 (inactive)
CC[C@@H]1C=C(C(=O)O)[C@H](c2ccc(C)cc2)N1S(=O)(=O)c1ccc(C)cc1	0.74	0.827 (inactive)	0.0876	-0.101	0.759	0.969	0.0014	1.19	-0.697	0.759	-0.479	1.23	0.827	0.915	0.163	0.0388	-0.233	0.285	0.568	2.28 (inactive)
COCCOC(=O)N1C(=O)[C@@]2(c3cc(C#CC4=CCCCC4)ccc31)[C@H](c1ccc(OCCO)cc1)N1[C@H](c3ccccc3)[C@H](c3ccccc3)OC(=O)[C@H]1[C@@H]2C(=O)N1CCc2cc(OC)c(OC)cc2C1	0.134	0.111 (inactive)	0.206	-0.0677	0.342	1.01	0.868	1.31	0.839	0.922	0.936	1.19	0.647	0.874	0.989	1.32	-0.729	1.11	-0.0709	-2.35 (inactive)
C=C(/C(=C/C[C@H](OC(=O)c1ccncc1)c1ccc(OCCO)cc1)c1cc(C(=O)OC)ccc1OC)C(C)C	0.605	-0.0856 (inactive)	-0.0362	-0.135	0.514	1.15	0.284	0.516	-0.0985	0.985	0.785	1	0.359	0.821	0.789	0.494	-0.228	0.546	0.681	-0.357 (inactive)
COCC(=C=CC[C@H](O)c1cccc(OCCO)c1)C[C@H](O)c1cc(Cl)cc(Cl)c1O	0.187	-0.103 (inactive)	-0.0343	-0.0083	0.383	1.77	0.328	1.3	0.695	0.337	1.69	1.11	0.0607	0.0479	1.37	1.87	0.324	1.37	0.107	-0.709 (inactive)
Cc1ccc(S[C@]2(C(=O)NCC(C)C)CC(=O)N(Cc3cc(C(F)(F)F)cc(C(F)(F)F)c3)[C@@H]2c2ccc(CO)cc2)cc1	0.539	-0.0662 (inactive)	-0.123	0.0362	0.78	0.586	1.56	-0.309	-0.256	-0.512	0.63	-0.8	-0.261	-0.529	-0.0643	-0.205	-0.587	-0.866	-0.262	0.111 (inactive)
CN(C)CCCC[C@@H]1NC(=O)[C@H]2C[C@@H](C(=O)NCCCCCN)[C@@H](c3cccc(OCCO)c3)N2C1=O	0.878	0.522 (inactive)	0.313	0.41	0.746	1.75	1.12	1.19	0.402	1.12	2.91	1.12	0.297	1.01	1.38	1.22	0.129	1.66	1.48	-0.69 (inactive)
C=CCNC(=O)[C@H]1[C@@H]2C(=O)O[C@@H](c3ccccc3)[C@@H](c3ccccc3)N2[C@@H](c2ccc(OCCO)cc2)[C@]12C(=O)Nc1ccc(C#CCC(C(=O)OC)C(=O)OC)cc12	0.629	0.612 (inactive)	0.116	0.0022	0.328	1.92	0.979	1.3	1.24	1.12	2.47	1.2	0.413	0.858	0.929	0.826	-0.765	0.385	0.887	-0.275 (inactive)
O=C1NC(=O)C2C1C=CC(C(O)C=Cc1ccc([N+](=O)[O-])cc1)N2Nc1ccc(Cl)cc1Cl (stereo not given)	0.89	0.541 (inactive)	0.405	0.39	0.76	2.07	1.01	0.756	0.397	0.76	1.72	1.11	0.0716	0.646	1.04	-0.18	0.408	-0.443	0.957	-3.39 (inactive)
